Source: PMC7862700, “An all-to-all approach to the identification of sequence-specific readers for epigenetic DNA modifications on cytosine”

Columns and labels:
Assay in all cases: DAPPL (digital affinity profiling via proximity ligation, sequencing); 10 mM Tris-HCl pH 7.5, 50 mM NaCl, 1 mM DTT, 4% glycerol, room temperature, 30 min; GST-TFs on glutathione beads, 16-mer random dsDNA library, 0.1% formaldehyde crosslink after washing; high values mean tight binding
Conditions in all cases: protein: recombinant; tags: N-terminal GST; dsDNA, one strand shown
FLI1 = target: T1, FLI1 (Homo sapiens, UniProt Q01543 1-452)
T1 sequence: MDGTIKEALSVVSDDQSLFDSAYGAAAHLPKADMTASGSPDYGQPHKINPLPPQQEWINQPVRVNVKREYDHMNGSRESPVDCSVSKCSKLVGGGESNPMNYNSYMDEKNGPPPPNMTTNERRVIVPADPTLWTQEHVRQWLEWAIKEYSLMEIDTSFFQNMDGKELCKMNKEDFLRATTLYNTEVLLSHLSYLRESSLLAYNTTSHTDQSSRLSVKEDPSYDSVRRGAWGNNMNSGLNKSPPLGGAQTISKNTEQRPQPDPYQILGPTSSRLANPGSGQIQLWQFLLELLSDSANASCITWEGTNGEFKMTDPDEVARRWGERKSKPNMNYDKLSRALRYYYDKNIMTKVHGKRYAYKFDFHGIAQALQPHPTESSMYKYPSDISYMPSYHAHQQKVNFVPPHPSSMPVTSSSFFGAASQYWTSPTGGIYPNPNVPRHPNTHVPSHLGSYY
Summary of the method: (§1)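 Beads coated with glutathione captured GST-fused human transcription factors that had been expressed in yeast, and the factors were then given DNA barcodes and pooled with a tag-only sample. The pools were incubated with 200 nmole of a random double-stranded 16-mer DNA library in Tris/NaCl/DTT/glycerol buffer for 30 min at room temperature, washed, crosslinked with 0.1% formaldehyde and proximity-ligated with BsaI/T4 ligase at 37 °C for 1 h. PCR amplification and Illumina NextSeq500 sequencing came last. Binding signal is each hexamer's read frequency for a factor divided by its frequency for the tag-only sample.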

ELK1 = target: T2, ELK1 (Homo sapiens, UniProt P19419 1-428)
T2 sequence: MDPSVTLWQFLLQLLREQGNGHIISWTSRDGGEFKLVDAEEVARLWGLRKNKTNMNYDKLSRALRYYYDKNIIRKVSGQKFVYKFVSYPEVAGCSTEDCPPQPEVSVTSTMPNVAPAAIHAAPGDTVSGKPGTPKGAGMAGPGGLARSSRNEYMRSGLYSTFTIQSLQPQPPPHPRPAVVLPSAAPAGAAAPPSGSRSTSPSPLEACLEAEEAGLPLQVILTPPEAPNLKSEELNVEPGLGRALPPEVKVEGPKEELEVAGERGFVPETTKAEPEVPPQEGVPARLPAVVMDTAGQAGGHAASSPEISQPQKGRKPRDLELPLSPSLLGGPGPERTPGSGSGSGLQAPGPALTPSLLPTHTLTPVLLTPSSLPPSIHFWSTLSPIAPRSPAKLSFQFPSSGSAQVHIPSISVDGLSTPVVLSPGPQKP
Summary of the method: as §1

GABPA = target: T3, GABPA (Homo sapiens, UniProt Q06546 1-454)
T3 sequence: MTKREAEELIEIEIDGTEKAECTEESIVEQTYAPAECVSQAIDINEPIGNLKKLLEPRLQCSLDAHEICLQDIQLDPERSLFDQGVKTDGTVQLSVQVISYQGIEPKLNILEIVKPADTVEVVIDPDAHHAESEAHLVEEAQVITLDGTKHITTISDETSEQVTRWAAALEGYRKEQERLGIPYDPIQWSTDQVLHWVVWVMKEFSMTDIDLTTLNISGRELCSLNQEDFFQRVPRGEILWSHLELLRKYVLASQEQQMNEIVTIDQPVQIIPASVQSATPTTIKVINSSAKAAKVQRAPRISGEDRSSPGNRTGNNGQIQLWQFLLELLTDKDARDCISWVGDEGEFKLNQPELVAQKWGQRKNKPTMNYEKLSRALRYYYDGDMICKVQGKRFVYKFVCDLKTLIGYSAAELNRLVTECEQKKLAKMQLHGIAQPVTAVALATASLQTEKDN
Summary of the method: as §1

ERG = target: T4, ERG (Homo sapiens, UniProt P11308 1-479)
T4 sequence: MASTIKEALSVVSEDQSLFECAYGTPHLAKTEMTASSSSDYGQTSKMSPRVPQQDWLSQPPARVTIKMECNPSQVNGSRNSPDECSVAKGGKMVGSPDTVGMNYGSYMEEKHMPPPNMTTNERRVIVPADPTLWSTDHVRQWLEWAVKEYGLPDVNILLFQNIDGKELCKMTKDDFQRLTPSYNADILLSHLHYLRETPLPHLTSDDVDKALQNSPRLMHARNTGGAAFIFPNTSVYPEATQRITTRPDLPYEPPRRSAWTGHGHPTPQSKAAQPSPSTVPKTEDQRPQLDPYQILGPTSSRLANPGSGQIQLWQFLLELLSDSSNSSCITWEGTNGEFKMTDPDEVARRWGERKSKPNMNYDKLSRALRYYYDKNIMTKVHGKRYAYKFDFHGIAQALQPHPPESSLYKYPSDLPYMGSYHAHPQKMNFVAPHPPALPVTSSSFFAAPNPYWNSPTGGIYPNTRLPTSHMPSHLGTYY
Summary of the method: as §1

ELF1 = ELF1 (Homo sapiens, UniProt P32519 1-619)
Summary of the method: as §1

EHF = target: T5, EHF (Homo sapiens, UniProt Q9NZC4 1-300)
T5 sequence: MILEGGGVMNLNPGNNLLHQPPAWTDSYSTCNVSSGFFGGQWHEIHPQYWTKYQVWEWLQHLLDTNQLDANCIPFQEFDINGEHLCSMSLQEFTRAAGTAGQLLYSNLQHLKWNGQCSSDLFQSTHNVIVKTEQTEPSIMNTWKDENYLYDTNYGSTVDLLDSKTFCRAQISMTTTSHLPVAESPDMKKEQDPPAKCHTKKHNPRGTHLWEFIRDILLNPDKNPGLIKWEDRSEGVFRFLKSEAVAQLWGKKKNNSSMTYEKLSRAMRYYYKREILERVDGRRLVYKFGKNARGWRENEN
Summary of the method: as §1

SPI1 = SPI1 (Homo sapiens, UniProt P17947 1-270)
Summary of the method: as §1

SPIB = SPIB (Homo sapiens, UniProt Q01892 1-262)
Summary of the method: as §1

ELK3 = target: T6, ELK3 (Homo sapiens, UniProt P41970 1-407)
T6 sequence: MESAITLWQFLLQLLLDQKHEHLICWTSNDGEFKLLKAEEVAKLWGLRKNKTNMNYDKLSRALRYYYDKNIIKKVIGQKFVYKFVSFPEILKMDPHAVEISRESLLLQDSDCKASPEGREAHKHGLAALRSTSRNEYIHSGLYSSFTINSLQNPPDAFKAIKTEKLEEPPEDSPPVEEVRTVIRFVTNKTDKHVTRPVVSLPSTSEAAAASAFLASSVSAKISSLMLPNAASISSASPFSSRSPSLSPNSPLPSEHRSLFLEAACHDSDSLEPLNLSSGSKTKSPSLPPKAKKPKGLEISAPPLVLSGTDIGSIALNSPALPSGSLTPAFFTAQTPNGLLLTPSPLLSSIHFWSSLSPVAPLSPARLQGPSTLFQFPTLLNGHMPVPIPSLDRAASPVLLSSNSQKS
Summary of the method: as §1

ELF1, sequence (P32519 whole entry): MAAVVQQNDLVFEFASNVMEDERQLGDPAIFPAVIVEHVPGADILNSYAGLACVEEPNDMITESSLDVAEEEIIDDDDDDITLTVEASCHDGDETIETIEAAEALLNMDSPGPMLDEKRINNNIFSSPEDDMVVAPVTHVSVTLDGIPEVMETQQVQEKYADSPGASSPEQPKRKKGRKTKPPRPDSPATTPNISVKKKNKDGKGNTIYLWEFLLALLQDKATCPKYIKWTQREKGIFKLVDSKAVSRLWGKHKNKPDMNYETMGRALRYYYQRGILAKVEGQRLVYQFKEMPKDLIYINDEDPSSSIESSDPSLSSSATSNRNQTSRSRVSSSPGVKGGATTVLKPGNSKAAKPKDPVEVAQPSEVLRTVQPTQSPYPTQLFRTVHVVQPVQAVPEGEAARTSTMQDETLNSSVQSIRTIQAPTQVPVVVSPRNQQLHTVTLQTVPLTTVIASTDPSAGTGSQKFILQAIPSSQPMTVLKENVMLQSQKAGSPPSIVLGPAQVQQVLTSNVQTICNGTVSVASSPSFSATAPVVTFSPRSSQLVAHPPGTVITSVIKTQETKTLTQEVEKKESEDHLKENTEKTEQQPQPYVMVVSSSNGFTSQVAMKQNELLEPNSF
SPIB, sequence (Q01892 whole entry): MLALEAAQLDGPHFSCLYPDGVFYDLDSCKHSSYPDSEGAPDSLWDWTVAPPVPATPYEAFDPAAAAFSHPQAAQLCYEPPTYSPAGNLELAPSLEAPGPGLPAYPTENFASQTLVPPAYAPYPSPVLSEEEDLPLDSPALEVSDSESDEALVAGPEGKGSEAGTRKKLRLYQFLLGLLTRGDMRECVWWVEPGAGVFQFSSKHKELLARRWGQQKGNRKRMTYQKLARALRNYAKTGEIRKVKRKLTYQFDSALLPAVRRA

Q: TTTCAG was tested. Which binding signal (FLI1) did it give?
A: 1.36 fold enrichment (6-mer frequency, TF over GST control)

Q: And the binding signal (ELK1)?
A: 1.19 fold enrichment (6-mer frequency, TF over GST control)

Q: What about the binding signal (GABPA) of the same sequence?
A: 1.34 fold enrichment (6-mer frequency, TF over GST control)

Q: What about the binding signal (ERG) of the same sequence?
A: 1.3 fold enrichment (6-mer frequency, TF over GST control)

Q: What about the binding signal (ELF1) of the same sequence?
A: 1.31 fold enrichment (6-mer frequency, TF over GST control)

Q: And the binding signal (EHF)?
A: 1.34 fold enrichment (6-mer frequency, TF over GST control)

Q: And the binding signal (SPI1)?
A: 1.35 fold enrichment (6-mer frequency, TF over GST control)

Q: And the binding signal (SPIB)?
A: 1.24 fold enrichment (6-mer frequency, TF over GST control)

Q: What about the binding signal (ELK3) of the same sequence?
A: 1.23 fold enrichment (6-mer frequency, TF over GST control)
